Screening results from PubChem BioAssay.
FBW7 activator – human FBW7 E3 ligase activation, primary screen | Q969H0 | AlphaScreen FBW7–phospho-cyclin E peptide binding, activator screen | normalized activity (activation), % at 26.1 µM | hit rate 0.13% among 650,000 | AID 1259310; in the data active = normalized activity above about 1.9%;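 also: purified mutant Fbw7 with reduced substrate affinity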
MITF inh – inhibitors of human MITF. O75030. AlphaScreen MITF homodimerization, bead proximity signal. inhibition, % at 2.6 µM. hit rate 0.91% among 650,000. AID 1259374; in the data active = inhibition above about 50%
Target sequence (O75030 whole entry, looked up): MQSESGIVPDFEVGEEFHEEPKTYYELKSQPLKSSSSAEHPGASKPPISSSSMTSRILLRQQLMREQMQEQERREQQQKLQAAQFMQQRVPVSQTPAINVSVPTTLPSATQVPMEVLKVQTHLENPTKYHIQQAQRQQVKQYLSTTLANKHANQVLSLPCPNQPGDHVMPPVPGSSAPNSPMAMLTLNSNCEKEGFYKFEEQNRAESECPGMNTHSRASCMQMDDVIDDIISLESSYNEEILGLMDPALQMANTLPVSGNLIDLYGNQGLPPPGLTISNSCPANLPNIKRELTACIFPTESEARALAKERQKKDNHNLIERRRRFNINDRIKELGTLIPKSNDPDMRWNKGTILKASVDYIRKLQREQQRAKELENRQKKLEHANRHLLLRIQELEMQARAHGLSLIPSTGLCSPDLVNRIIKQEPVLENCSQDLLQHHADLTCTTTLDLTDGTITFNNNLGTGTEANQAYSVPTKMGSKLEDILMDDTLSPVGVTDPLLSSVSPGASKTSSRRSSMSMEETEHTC
GPR151 activ – activates the human receptor GPR151; Q8TDV0; PathHunter beta-arrestin GPR151 cells, luminescence; activation, % at 11.2 µM; hit rate 1% among 650,000; in the data active = activation above about 4.9%
TEAD-YAP inh – TEAD-YAP interaction inhibition. hit rate 1.4% among 640,000. inhibition, % at 9.12 µM. HEK-TIYL cells, TEAD-Gal4/YAP UAS-luciferase luminescence; in the data active = inhibition above about 32%
GPR151 confirm – human GPR151 activation, confirmation screen; 6,700 tested, under 10 active; shares compounds with GPR151 activ; GPR151 PathHunter beta-arrestin cells, luminescence, 90 min; % of EA-reagent control over plate median; activation, % at 11.2 µM;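 active = mean percent activation across replicates above the confirmation screen cutoff of 4.91%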
GPR119 ag – activates human GPR119 in a GPR151 counter-screen | activation, % at 11.2 µM | shares compounds with GPR151 activ | GPR119 PathHunter beta-arrestin cells, luminescence, 90 min; 0 = compound-well median, 100 = enzyme-acceptor control | hit rate 0.3% among 6,700;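 active = mean percent activation in the counterscreen above 29.09%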;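 also: counterscreen on off-target GPR119 to flag nonselective hits from the GPR151 activator screen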
A number is an active result; n = inactive; x = no result shown. The list is not random: actives were taken first. Their share in the collection is about 3.5%.

SMILES	FBW7 activator	MITF inh	GPR151 activ	TEAD-YAP inh	GPR151 confirm	GPR119 ag
CCOC(=O)c1ccc(NC(=S)NNC(=O)Cc2cccn2C)cc1	n	n	10	n	n	n
Nc1c(C(=O)Nc2ccc(Oc3ccccc3)cc2)nnn1Cc1ccccc1	n	n	n	n	x	x
COc1cc(Nc2nc(SCC(=O)c3ccccc3)nc3ccccc23)cc(OC)c1	n	n	6.9	n	n	n
CCC(=O)NNc1nc2ccc(OC)cc2s1	n	n	6.3	n	n	n
O=C(Nc1cc([N+](=O)[O-])ccc1F)c1cccc(Br)c1	n	n	n	n	x	x
CCOc1ccc(C(=O)NC2CC(C)(C)NC(C)(C)C2)cc1OCC	n	n	12	n	n	n
c1ccc(CN2CCC(N3CCN(Cc4ccc5c(c4)OCO5)CC3)CC2)cc1	n	n	n	n	x	x
COCCCNC(=O)CN(c1cc(Cl)ccc1Cl)S(C)(=O)=O	n	n	11	n	n	n
Cc1ccccc1NC(=S)NCc1cccnc1	n	n	8.3	n	n	n
CCN(CC)c1nc(Nc2ccccc2)nc(Nc2cc(OC)c(OC)c(OC)c2)n1	n	n	n	n	x	x
CC(=O)C1=C(C)NC(SCC=C(C)C)=C(C#N)C1C1C=CC(Cl)C=C1 (centres undefined)	n	n	5.4	n	n	n
COC(=O)c1ccc(-c2csc(NC(=O)c3ccccc3NS(=O)(=O)c3ccc(C)cc3)n2)cc1	n	n	n	n	x	x
COc1ccc(Nc2nnc(Cc3ccccc3Cl)c(=O)[nH]2)c(OC)c1	n	n	6.4	n	n	n
Cc1ccc2onc(CC(=O)NCc3cccc(Cl)c3)c2c1	n	n	n	n	x	x
O=C(NC1CCN(C(=O)Nc2cccc(F)c2)CC1)c1cccc(F)c1	n	n	n	n	x	x
Brc1ccc2c(ccc[n+]2C/C=C/c2ccccc2)c1	n	n	6.2	n	n	n
CCOC(=O)C(C)Oc1ccc2c(=O)c(Oc3cccc(OC)c3)coc2c1 (centres undefined)	n	n	11	n	n	n
C/C(=C/C(=O)c1ccc(Cl)cc1)Nc1cccc(O)c1	n	n	5.8	n	n	n
COc1cc(OC)cc(C(=O)N2CCN(Cc3cc(OC)ccc3OC)CC2)c1	n	n	n	n	x	x
Cc1ccc(S(=O)(=O)N2CCCC(N3CCOCC3)C2)s1 (centres undefined)	n	n	6.3	n	n	n
CC1CN(C(=O)N2CCC(C(=O)O)CC2)c2ccccc2S1 (centres undefined)	n	n	n	n	x	x
Cc1cc(NC(=O)C2CCN(C(=O)C3c4ccccc4Oc4ccccc43)CC2)no1	n	n	n	n	x	x
CC(Oc1ccc(Br)cc1)C(=O)N1CCCCC1 (centres undefined)	n	n	n	n	x	x
CC1CCCC(C)N1C(=O)c1cc2nc(-c3cccs3)cc(C(F)(F)F)n2n1 (centres undefined)	n	n	5.4	n	n	n
CCOC(=O)c1ccccc1NC(=O)CN(c1ccc(Cl)c(Cl)c1)S(C)(=O)=O	n	n	18.3	n	n	n
SMILES	FBW7 activator	MITF inh	GPR151 activ	TEAD-YAP inh	GPR151 confirm	GPR119 ag
COc1ccc(CCNC(=O)CSc2nc3ccccc3c(=O)n2NC(=O)Cc2ccccc2)cc1OC	n	n	n	n	x	x
Cc1ccc(-c2cc(C(F)(F)F)n3ncc(C(=O)OC(C)C)c3n2)cc1	n	n	5.4	n	n	n
O=C(Cn1nc2c3ccccc3nc(C3CC3)n2c1=O)NC1CCCCC1	n	n	n	n	x	x
CCN(CCNC(=O)c1cc(C)nn1-c1ccccc1)c1ccccc1	n	n	7.9	n	n	n
COc1cccc2cc(-c3csc(Nc4ccc(C(F)(F)F)cc4)n3)c(=O)oc12	n	n	n	n	x	x
COC(=O)c1ccc(C)c(NC(=O)CN(c2ccc(F)cc2)S(C)(=O)=O)c1	n	n	7.1	n	n	n
CCOc1ccccc1C(=O)Nc1ccc2c(c1)N(CCOC)CCC2	n	n	9.4	n	n	n
CC1=C2C(O)C(=O)OC3CC4C(C)(C)C(=O)C=C[C@]4(C)C(CC1)[C@]23C (some centres undefined)	n	n	6.0	n	n	n
Cc1ccc2[nH]c(C)c(CCNS(=O)(=O)c3cc([N+](=O)[O-])ccc3C)c2c1	n	n	n	n	x	x
O=C(CN1CCCc2ccccc21)N/N=C/c1ccccc1	n	n	n	n	x	x
Cn1c(=O)[nH]c(=O)c2c1nc(SCc1ccc(Cl)cc1)n2CC(N)=O	n	n	n	n	x	x
Cc1cccc(N(CCCN2C(=O)c3cccc4cccc(c34)C2=O)C(=O)c2cccs2)c1	n	n	5.7	n	n	n
Cc1cc(S(=O)(=O)N2CCN(C)CC2)c(C)cc1Cl	n	n	5.3	n	n	n
COc1ccc(-c2oc3ncn4nc(-c5cccc6ccccc56)nc4c3c2-c2ccc(OC)cc2)cc1	n	n	5.3	n	n	n
O=C(Nc1nnc(COc2ccccc2)o1)c1ccccc1	n	n	n	n	x	x
Cc1nn(C)c(C)c1-c1nc(NCCCN2CCCC2=O)c2ncn(C3CCCCC3)c2n1	n	n	5.8	n	n	n
COc1cc(Nc2nc(NCCN3CCOCC3)c3ncn(CCN4CCCC4=O)c3n2)cc(OC)c1OC	n	n	5.7	n	n	n
CCCCNC1CCCN(c2nc(C)c3cc(F)ccc3n2)CC1 (centres undefined)	n	n	n	n	x	x
C1CN(c2nc3nonc3nc2N2CCOCC2)CCO1	n	n	n	n	x	x
COc1ccc2c(c1)c(-c1csc(N)n1)c(C)n2C	n	n	n	n	x	x
O=C1CC(=O)Nc2cc(S(=O)(=O)N3CCn4c3nc3ccccc34)ccc2N1	n	n	5.9	n	n	n
Cc1ccc(OCCN)c(Br)c1	n	n	n	n	x	x
c1ccc(C2CCC(N3CCN(C4CCCCC4)CC3)CC2)cc1 (centres undefined)	n	n	n	n	x	x
CC1CCCC/C1=N\Nc1ccc([N+](=O)[O-])cc1 (centres undefined)	n	n	n	n	x	x
CCCCC[C@H](O)/C=C/[C@H]1C(=O)C[C@H](O)[C@@H]1C/C=C\CCCC(=O)O	x	n	n	x	x	x
SMILES	FBW7 activator	MITF inh	GPR151 activ	TEAD-YAP inh	GPR151 confirm	GPR119 ag
O=C(CSc1nnc(NC(=O)C2CC2)s1)c1ccccc1	n	n	n	n	x	x
O=C(NNc1ccccn1)Nc1ccc(Cl)cc1	n	n	6.5	n	n	n
COc1ccc(OCC(=O)Nc2ccc3oc(=O)ccc3c2)cc1	n	n	5.8	n	n	n
CCOC(=O)c1sc(NC(=O)c2cc(C)n(C)n2)nc1-c1ccccc1	n	n	n	n	x	x
CN(CCc1ccccn1)Cc1ccc2c(c1)CN(Cc1cccc3nccnc13)CCO2	n	n	n	n	x	x
COc1ccc(CCNC(=O)CCn2c(SCC(=O)Nc3cc(C)on3)nc3ccccc3c2=O)cc1OC	n	n	4.9	n	n	n
Cc1cc(C)c(S(=O)(=O)N2CCN(C)CC2)cc1C	n	n	n	n	x	x
